Calls of active or inactive are those of the source. No stated cut-off is given here; in the data, active means inhibition above about 55%; inactive means the rest.
These compounds were tested on SARS coronavirus 3C-like protease (3CLpro, nsp5) (assay: blockers of SARS 3CLpro activity – biochemical, fluorescence, set 2, late-stage follow-up (AID 488984)). Conditions: recombinant 3CLpro, fluorogenic peptide cleavage; at 100 µM; stronger effect = higher value.

Q: How did the inhibition turn out when `CC(C)(C)NC(=O)C(c1ccsc1)N(C(=O)c1n[nH]c2ccccc12)c1ccc(OC(F)F)cc1` (centres undefined) was run?
A: 14.3% (inactive)

Q: How did the inhibition turn out when `CC(C)(C)NC(=O)C(c1cccnc1)N(C(=O)c1n[nH]c2ccccc12)C1CC1` (centres undefined) was run?
A: 9.27% (inactive)

Q: How did the inhibition turn out when `CC(C)c1ccc(N(C(=O)Cc2cccc3ccccc23)C(C(=O)NC(C)(C)C)c2ccsc2)cc1` (centres undefined) was run?
A: 8.43% (inactive)

Q: `CC(C)(C)NC(=O)C(c1cccnc1)N(C(=O)c1n[nH]c2ccccc12)c1ccc(OC(F)F)cc1` (centres undefined) was tested. Which inhibition did it give?
A: 24.6% (inactive)

Q: How did the inhibition turn out when `CC(C)(C)NC(=O)C(c1cccnc1)N(C(=O)Cc1cccnc1)c1ccc(OCF)cc1` (centres undefined) was run?
A: 18.7% (inactive)

Q: How did the inhibition turn out when `Cc1nc2ccccc2n1CC(=O)N(c1ccc(N)cc1)C(C(=O)NC(C)(C)C)c1ccsc1` (centres undefined) was run?
A: 1.01% (inactive)

Q: Which inhibition does the source give for `CC(C)(C)NC(=O)C(c1ccsc1)N(C(=O)Cc1cccc2ccccc12)c1ccc(F)cc1` (centres undefined) here?
A: 19.2% (inactive)

Q: With `CC(C)(C)NC(=O)C(c1cccnc1)N(C(=O)c1ccc(C(F)(F)F)nc1)c1ccc(OCF)cc1` (centres undefined) as the compound, how does the inhibition read?
A: 13.7% (inactive)

Q: For `CC(C)c1ccc(N(C(=O)c2ccco2)C(C(=O)NC(C)(C)C)c2cccnc2)cc1` (centres undefined), which inhibition is on record?
A: 65.6% (active)

Q: Which inhibition does the source give for `CC(C)(C)NC(=O)C(c1ccsc1)N(C(=O)c1ccc(C#N)cc1)c1ccc(OCF)cc1` (centres undefined) here?
A: 17.8% (inactive)

Q: For `CC(C)(C)NC(=O)C(c1ccsc1)N(C(=O)Cn1nnc2ccccc21)c1ccc(C(C)(C)C)cc1` (centres undefined), which inhibition is on record?
A: 2.8% (inactive)

Q: Which inhibition does the source give for `CC(C)(C)NC(=O)C(c1cccnc1)N(C(=O)c1ccc(C#N)cc1)c1ccc(F)cc1` (centres undefined) here?
A: -13.5% (inactive)

Q: For `CC(C)(C)NC(=O)C(c1ccsc1)N(C(=O)c1n[nH]c2ccccc12)C1CC1` (centres undefined), which inhibition is on record?
A: 13% (inactive)

Q: How did the inhibition turn out when `CC(C)(C)NC(=O)C(c1cccnc1)N(C(=O)c1cccc2c1CCCC2)c1ccc(C(C)(C)C)cc1` (centres undefined) was run?
A: 12.7% (inactive)

Q: `CC(C)c1ccc(N(C(=O)c2ccc(C#N)cc2)C(C(=O)NC(C)(C)C)c2ccsc2)cc1` (centres undefined) was tested. Which inhibition did it give?
A: -5.45% (inactive)

Q: `CC(C)C(=O)Nc1ccc(N(C(=O)Cn2nnc3ccccc32)C(C(=O)NC(C)(C)C)c2ccsc2)cc1` (centres undefined) was tested. Which inhibition did it give?
A: 96.7% (active)

Q: With `CC(C)(C)NC(=O)C(c1ccsc1)N(C(=O)c1n[nH]c2ccccc12)c1ccc(F)cc1` (centres undefined) as the compound, how does the inhibition read?
A: 15.3% (inactive)

Q: `CC(C)c1ccc(N(C(=O)c2ccc(C(F)(F)F)nc2)C(C(=O)NC(C)(C)C)c2cccnc2)cc1` (centres undefined) was tested. Which inhibition did it give?
A: -15.3% (inactive)

Q: For `CCC(=O)Nc1ccc(N(C(=O)Cn2cnc3ccccc32)C(C(=O)NC(C)(C)C)c2ccsc2)cc1` (centres undefined), which inhibition is on record?
A: 61.1% (active)

Q: With `CC(C)(C)NC(=O)C(c1cccnc1)N(C(=O)c1ccc(C(F)(F)F)nc1)c1ccc(C(C)(C)C)cc1` (centres undefined) as the compound, how does the inhibition read?
A: 8.39% (inactive)

Q: `CC(C)(C)NC(=O)C(c1ccsc1)N(C(=O)c1ccc(C(F)(F)F)nc1)c1ccc(C(C)(C)C)cc1` (centres undefined) was tested. Which inhibition did it give?
A: 19.7% (inactive)

Q: `CC(C)(C)NC(=O)C(c1ccsc1)N(C(=O)Cc1cccnc1)C1CC1` (centres undefined) was tested. Which inhibition did it give?
A: 25.9% (inactive)

Q: How did the inhibition turn out when `CC(C)(C)NC(=O)C(c1cccnc1)N(C(=O)Cc1cccc2ccccc12)c1ccc(OCF)cc1` (centres undefined) was run?
A: 3.12% (inactive)

Q: For `CC(C)(C)NC(=O)C(c1cccnc1)N(C(=O)Cc1c[nH]c2ccccc12)C1CC1` (centres undefined), which inhibition is on record?
A: 8.97% (inactive)

Q: For `CCC(=O)Nc1ccc(N(C(=O)Cn2ccnc2C)C(C(=O)NC(C)(C)C)c2ccsc2)cc1` (centres undefined), which inhibition is on record?
A: 5.34% (inactive)

Q: `CC(C)(C)NC(=O)C(c1ccsc1)N(C(=O)Cc1cccc2ccccc12)C1CC1` (centres undefined) was tested. Which inhibition did it give?
A: 16.5% (inactive)

Q: With `CC(C)(C)NC(=O)C(c1ccsc1)N(C(=O)c1cccc2c1CCCC2)c1ccc(C(C)(C)C)cc1` (centres undefined) as the compound, how does the inhibition read?
A: 12.9% (inactive)

Q: How did the inhibition turn out when `CC(C)(C)NC(=O)C(c1cccnc1)N(C(=O)Cc1c[nH]c2ccccc12)c1ccc(F)cc1` (centres undefined) was run?
A: 5.7% (inactive)

Q: Which inhibition does the source give for `CC(C)(C)NC(=O)C(c1ccsc1)N(C(=O)Cc1c[nH]c2ccccc12)c1ccc(F)cc1` (centres undefined) here?
A: 17.7% (inactive)

Q: Which inhibition does the source give for `CC(C)c1ccc(N(C(=O)Cc2cccnc2)C(C(=O)NC(C)(C)C)c2cccnc2)cc1` (centres undefined) here?
A: 2.83% (inactive)

Q: For `CC(C)(C)NC(=O)C(c1ccsc1)N(C(=O)Cn1cnc2ccccc21)c1ccc(C(C)(C)C)cc1` (centres undefined), which inhibition is on record?
A: 1.78% (inactive)

Q: With `CC(C)(C)NC(=O)C(c1ccsc1)N(C(=O)c1ccc(C#N)cc1)c1ccc(C(C)(C)C)cc1` (centres undefined) as the compound, how does the inhibition read?
A: 22.7% (inactive)

Q: Which inhibition does the source give for `CC(C)(C)NC(=O)C(c1ccsc1)N(C(=O)c1ccco1)c1ccc(OC(F)F)cc1` (centres undefined) here?
A: 25.9% (inactive)

Q: With `Cc1nc2ccccc2n1CC(=O)N(c1ccc(C(C)(C)C)cc1)C(C(=O)NC(C)(C)C)c1ccsc1` (centres undefined) as the compound, how does the inhibition read?
A: 2.02% (inactive)
